The text below walks through data of PubChem BioAssay AID1851 (National Center for Advancing Translational Sciences (NCATS), 2009).

Where “and” joins values, the source holds several entries; their conditions need not be identical. Equal entries are not always repeated. In all, about 16,000 compounds went through this assay and about 5,800 (36%) were called active. Roughly 23% stayed inconclusive and do not appear here. The call rests on the fitted dose curve; in most records, active means well fitted curve in the direction sought with a large enough effect; inconclusive means small, poorly fitted or top-dose-only effect, or effect the other way; inactive means no such curve, though single readings can be large or run the other way. The list shows a part of the results.
On the % scale 0 is the no-effect control and ±100 the full control effect.

Sequence of Cytochrome P450 2C19 (Homo sapiens) (P33261 whole entry, looked up): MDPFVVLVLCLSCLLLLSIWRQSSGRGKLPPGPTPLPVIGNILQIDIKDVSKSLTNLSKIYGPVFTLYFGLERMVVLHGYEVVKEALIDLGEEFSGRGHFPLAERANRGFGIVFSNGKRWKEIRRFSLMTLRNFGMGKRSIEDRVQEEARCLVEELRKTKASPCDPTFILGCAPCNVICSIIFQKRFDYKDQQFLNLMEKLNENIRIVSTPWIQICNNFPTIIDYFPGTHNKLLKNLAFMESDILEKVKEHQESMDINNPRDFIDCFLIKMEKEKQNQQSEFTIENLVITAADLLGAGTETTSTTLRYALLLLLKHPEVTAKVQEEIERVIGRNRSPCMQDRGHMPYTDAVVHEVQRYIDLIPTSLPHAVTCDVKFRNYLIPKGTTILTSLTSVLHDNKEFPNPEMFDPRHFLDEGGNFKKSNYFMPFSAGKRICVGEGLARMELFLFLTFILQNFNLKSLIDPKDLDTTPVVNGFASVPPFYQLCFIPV

The test has as its target Cytochrome P450 2C19 (Homo sapiens) (UniProt P33261). Nature of the test: Cytochrome panel assay with activity outcomes. The conditions noted are these: recombinant CYP, pro-luciferin dealkylation, luminescence, p450-cyp2c19; series mostly up to 57.1 µM.
Regarding `CC(C)N=C(N)/N=C(\N)Nc1ccc(Cl)cc1`, the AC50 result is “inactive”.
As to `Cc1ccc(OC(=O)c2cccc(C(=O)Oc3ccc(C)cn3)n2)nc1`, the AC50 result is “inactive”.
As to `c1ccc(C(c2ccccc2)N2CC[C@@]3(CCCNC3)C2)cc1`, the AC50 entry was “inactive”.
Consider `Cc1cc(SCC(=O)c2ccccc2)nc(SCC(=O)c2ccccc2)n1`, for which the AC50 is 2 µM (active).
With `Cc1cccc(Cn2cnc3c(NS(C)(=O)=O)c(C)c(C)cc32)c1`, the AC50 was 3.98 µM (active).
`NC1(C(=O)O)C[C@H](C(=O)O)[C@H](C(=O)O)C1` (some centres undefined): the AC50 was 0.398 µM (active).
In the case of `O=C1C(O)=C(O)C(=O)C(O)=C1O`, the activity, negative = inhibition was 17.6% [at 25.6 µM] (inactive).
On to `C[C@@H]1CC[C@H]2C(=O)NC[C@@H](O)CN2[C@@H]1c1ccc(Br)cc1`, for which the AC50 was 2 µM (active).
On to `O=C(c1ccncc1)N1CCC2(CCCN(C(c3ccccc3)c3ccccc3)C2)CC1`, for which the AC50 is 10 µM (active).
With `COc1ccc(-c2nc3cnc(N(C)C)nc3n(CCc3ccccc3)c2=O)cc1`, the AC50 result was “inactive”.
Take `CC(C)[C@@H](OCc1ccccc1)[C@H](C)/C=N\O[C@@H](C)c1cn([C@H](CO)Cc2ccccc2)nn1`: the activity, negative = inhibition is -16.9% [at 11.4 µM] (inactive) and -29.7% [at 11.4 µM] (inactive).
`O=C(CCCCCN1C(=O)c2ccccc2C1=O)NCc1ccccn1`: the AC50 entry was “inactive”.
For `CC(C)C(=O)Nc1cc2c(cc1C(=O)c1ccccc1)OCCO2`, the AC50 result was “inactive”.
Same read-out and setting: then `COc1ccccc1-c1ccc2ncnc(N(C)C)c2c1`, with 0.501 µM (active); and `COC(=O)C1=C(C)N=C2SC(C)C(=O)N2C1/C=C/c1ccccc1` (centres undefined), with 5.01 µM (active).
As to `N/C(=N\OC(=O)c1cc(-c2ccccc2)nc2ccccc12)c1ccc(Cl)cc1`, the AC50 was 7.94 µM (active).
On to `CCN1C(=O)[C@H]2[C@@H]3[C@H](O)[C@H](O)CC(=O)[C@H]3CC[C@H]2C1=O`, for which the activity, negative = inhibition was -13.9% [at 11.4 µM] (inactive) and -20% [at 11.4 µM] (inactive).
Consider `CCc1nnc2sc(-c3ccc(NC(=O)c4ccco4)cc3)nn12`, for which the AC50 is 28.2 µM (active).
The same measure, in the same setting: in the case of `Cc1ccc(-c2cnc(NC(=O)CCC(=O)N3CCCCC3)n2C)cc1` it was “inactive”; in that of `CCC1OC23CCCCC2C(C#N)(C(=N)O3)C1(C#N)C#N` (centres undefined), 17.8 µM (active).
Same read-out and setting: then `O=C(N/N=C/C1CCCCC1)c1ccccn1`, with “inactive”; and `COC(=O)N1CCC[C@@]2(CCN(C(=O)Nc3ccccc3)C2)C1`, with “inactive”; and `COc1cccc(NC(=O)COC(=O)c2c3c(nc4ccccc24)CCC(C)C3)c1` (centres undefined), with 3.98 µM (active).
Turning to `CC(C)Cn1c(C(C)C)nc([N+](=O)[O-])c1S(=O)(=O)c1ccc(F)cc1`, the AC50 is 5.01 µM (active).
For `CC(=O)NCCNc1cc(-c2ccccc2CN(C)C)ncn1`, the AC50 entry is “inactive”.
For the compound `CN(C)C(=O)c1ccc(-c2cc(NCc3ccccc3)ncn2)cc1`, the AC50 entry is “inactive”.
As to `O=[N+]([O-])c1cc(/C=N/N2CCN(C3c4ccccc4-c4ccccc43)CC2)ccc1Cl`, the AC50 result is “inactive”.
Same read-out and setting: then `CNc1ncncc1-c1ccc(C(=O)N(C)C)cc1`, with 25.1 µM (active); and `O[C@@](CCN1CCCCC1)(c1ccccc1)C1CCCCC1`, with “inactive”.
Turning to `Cc1cc(O)c(C(C)C)cc1N=Cc1ccccc1O`, the AC50 was 0.398 µM (active).
In the case of `Clc1ccc(COn2c(-c3ccccc3)nc3ccccc32)cc1`, the AC50 was 0.141 µM (active).
Regarding `O=C(c1n[nH]c(=O)c2ccccc12)N1CCN(C2c3ccccc3-c3ccccc32)CC1`, the AC50 was 3.16 µM (active).
Turning to `CC[C@](N)(C(=O)O)C(C)C`, the activity, negative = inhibition was 31.3% [at 11.4 µM] (inactive).
`CCCCCC(=O)O[C@H](CC(=O)O)C[N+](C)(C)C`: the AC50 result is “inactive”.
Consider `Cn1cccc1C(=O)N1CCC2(CC1)CCN(C(c1ccccc1)c1ccccc1)CC2`, for which the AC50 entry was “inactive”.
The same measure, in the same setting: in the case of `Cc1c(O)c(=O)n(-c2ccccc2)n1C` it was “inactive”; in that of `CCN1C(=O)[C@@H]2[C@H]3C(=CC[C@@H]2C1=O)C1(OCCCO1)[C@H]1O[C@@H]1[C@H]3O`, 1.58 µM (active).
`O=C(NC1CCCC1)C(c1ccc(F)cc1)N(Cc1ccc(F)cc1)C(=O)c1ccn[nH]1` (centres undefined): the AC50 is 5.01 µM (active).
With `O=C(N/N=C/c1ccc(Cl)cc1Cl)Nc1ccccc1`, the AC50 was 2.82 µM (active).
Turning to `NC(N)=NC(N)=Nc1ccc(S(N)(=O)=O)cc1`, the activity, negative = inhibition was 28.1% [at 11.4 µM] (inactive).
Take `CCS(=O)(=O)N1CCC(C(=O)NCc2ccccc2OC)CC1`: the AC50 was 39.8 µM (active).
In the case of `CCC[C@H]1C[C@H](C(=O)N[C@H]([C@@H]2O[C@H](SC)[C@@H](O)[C@H](O)[C@@H]2O)[C@H](C)O)N(C)C1`, the AC50 entry was “inactive”.
In the case of `COc1ccc(CNc2cc(-c3ccccc3OC)ncn2)c(OC)c1`, the AC50 was 2 µM (active).
For `O=C1CSC(c2ccccc2F)N1c1cc(Cl)ccc1O` (centres undefined), the AC50 was 0.891 µM (active).
Same read-out and setting: then `Cc1noc2ncnc(Oc3ccc4ccccc4c3)c12`, with 7.08 µM (active); and `COC(=O)[C@@]1(Cc2ccccc2)[C@H]2c3cc(C(=O)N4CCCC4)[nH]c3C[C@H]2CN1C(=O)c1ccccc1`, with 0.501 µM (active).
For the compound `CO[C@@H]1COC(=O)CC=C[C@@H](C)[C@@H]2C=C[C@H](O)[C@@H](COC(=O)C/C=C\[C@H]1C)O2`, the activity, negative = inhibition was -32.3% [at 11.4 µM] (inactive).
On to `O=C(Nc1cccc(-c2cn3cccnc3n2)c1)c1ccco1`, for which the AC50 result was “inactive”.
Take `COc1cc2c(cc1OC)C(C(=O)Nc1ccc3c(c1)OCCO3)C(c1cccnc1)N(C)C2=O` (centres undefined): the AC50 entry was “inactive”.
For `CN(C)CCCN1c2ccccc2Sc2cnccc21`, the activity, negative = inhibition was 34.5% [at 11.4 µM] (inactive).
As to `CCS(=O)(=O)N1CCN(c2c(Cl)cccc2[N+](=O)[O-])CC1`, the AC50 was 10 µM (active).
As for `COc1ccc(C(=O)N2CCC[C@@]3(CCN(CC(C)C)C3)C2)cc1`, the AC50 entry was “inactive”.
Still for that read-out and setting: in the case of `CCOC(=O)CNc1c(-c2ccccc2)nc2ccc(Cl)cn12` it was 5.01 µM (active); in that of `COC(=O)c1ccc(NC(=O)c2cc3sccc3n2C)cc1`, 7.94 µM (active).
Turning to `CS(=O)(=O)N1CCC2(CCN(Cc3nccs3)CC2)CC1`, the AC50 result is “inactive”.
For `CN1CCCC2(CCN(C(=O)c3cccn3C)CC2)C1`, the AC50 result is “inactive”.
For `CC(C)COP(=O)(OCC(C)C)C(O)c1ccccc1F` (centres undefined), the AC50 entry was “inactive”.
Turning to `O=C1CSC(c2ccccn2)N1c1ccc(Cl)c(Cl)c1` (centres undefined), the AC50 is 3.55 µM (active).
As for `CC(C)(C)C(=O)NC(Nc1cccc2cccnc12)C(Cl)(Cl)Cl` (centres undefined), the AC50 was 0.794 µM (active).
Still for that read-out and setting: then `Cc1ccc(NC(=O)NNS(=O)(=O)c2ccc(Br)cc2)cc1`, with “inactive”; and `Clc1ccccc1NN(Cc1ccncc1)c1ccccc1Cl`, with 1.26 µM (active); and `O=C(c1cnccn1)N1CCC2(CC1)CCN(c1ccccc1)CC2`, with “inactive”.
As for `CC(C)=C1C(=O)NN(c2ccc(F)c(Cl)c2)C1=O`, the AC50 result is “inactive”.
Same read-out and setting: in the case of `CCOC(=O)N1CCN(c2c(-c3ccccc3)c3cc(Cl)ccc3[nH]c2=O)CC1` it was 3.16 µM (active).
For the compound `CCOc1ccc(N(CCC#N)S(=O)(=O)c2ccc(OC)cc2)cc1`, the AC50 was 3.55 µM (active).
Regarding `CCC1(c2ccccc2)C(=O)NCNC1=O`, the AC50 result was “inactive”.
Take `CCNc1ncc2ncc(=O)n(CCc3ccccc3)c2n1`: the AC50 is 0.631 µM (active).
Consider `COC(=O)c1c(NC(=O)c2ccco2)sc2c1CCC2`, for which the AC50 was 4.47 µM (active).
For the compound `O=C(O)Cc1cc(Cl)ccc1O`, the activity, negative = inhibition is 42.6% [at 11.4 µM] (inactive).
For `COc1ccc(C(=O)c2cnc3ccccc3c2-c2ccccc2)cc1`, the AC50 is 5.01 µM (active).
Turning to `Cc1cc(C)n2nc(SCc3cc(=O)oc4ccc5ccccc5c34)nc2n1`, the AC50 is 8.91 µM (active).
For the compound `CCCCCc1nnc(NC(=O)C(=O)OCC)s1`, the AC50 result is “inactive”.
With `CCCN(CCc1ccccc1)[C@H]1CCc2c(O)cccc2C1`, the AC50 result was “inactive”.
The same measure, in the same setting: then `Clc1ccccc1-c1nccc(NCCN2CCOCC2)n1`, with 5.01 µM (active).
`CC(C)NCCOCCSc1ccc(Cl)cc1`: the AC50 was 15.8 µM (active).
On to `CCOC(=O)N/N=C1/C[C@@H](O)[C@@H](O)[C@@H]2[C@@H]3C(=O)N(C4CCCCC4)C(=O)[C@H]3CC[C@H]12`, for which the activity, negative = inhibition is 9.98% [at 11.4 µM] (inactive).
As to `O=C(c1csnn1)N1CCC2(CCCN(c3ccc(-c4ccccc4)cc3)C2)CC1`, the AC50 result was “inactive”.
Turning to `CN(C)c1ccc(-c2cncnc2-n2ccnc2)cc1`, the AC50 was 3.98 µM (active).
With `CC1=C(C(=O)Nc2ccccc2F)C(c2ccsc2)C2=C(CC(c3ccccc3)CC2=O)N1` (centres undefined), the AC50 is 5.01 µM (active).
With `COc1ccc2[nH]cc(CCNc3cc(-c4ccoc4)ncn3)c2c1`, the AC50 was 5.01 µM (active).
Turning to `C[C@@H]1C(=O)N(C)C(=O)c2nc[nH]c21`, the AC50 result is “inactive”.
Consider `C=CCOC(=O)C1=C(C)NC(SC)=C(C#N)C1c1cccs1` (centres undefined), for which the AC50 was 0.178 µM (active).
Turning to `Nc1cc2c(nc3c4ccccc4c(N)cc3[n+]2-c2cccc3ccccc23)c2ccccc12` (tested in a mixture with another compound), the half-maximal activity concentration (AC50) was 1 µM (active).
For the compound `Clc1ccccc1-c1nc(NCc2cccs2)c2ccccc2n1`, the AC50 is 7.94 µM (active).
On to `C/C(=N\N=C(c1ccccc1)c1ccccc1)c1cccs1`, for which the AC50 was 3.55 µM (active).
In the case of `CN(C)Cc1ccccc1-c1nccc(N(C)C)n1`, the AC50 result is “inactive”.
Turning to `O=C(NNS(=O)(=O)c1ccccc1)c1cccnc1`, the activity, negative = inhibition is 9.95% [at 11.4 µM] (inactive).
On to `COc1cccc(Cn2c(=O)c(-c3cccc(C#N)c3)nc3cnc(N4CCN(C)CC4)nc32)c1`, for which the AC50 entry is “inactive”.
Turning to `COc1ccccc1CNc1ncnc2ccc(-c3cccc(NS(C)(=O)=O)c3)cc12`, the AC50 was 15.8 µM (active).
